Assay results reported in PMC7862700, “An all-to-all approach to the identification of sequence-specific readers for epigenetic DNA modifications on cytosine”.

Legend:
Test in all cases: DAPPL (digital affinity profiling via proximity ligation, sequencing); 10 mM Tris-HCl pH 7.5, 50 mM NaCl, 1 mM DTT, 4% glycerol, room temperature, 30 min; GST-TFs on glutathione beads, 16-mer random dsDNA library, 0.1% formaldehyde crosslink after washing; high values mean tight binding
FLI1 = molecular target: T1, FLI1 (Homo sapiens, UniProt Q01543 1-452); details: protein: recombinant; tags: N-terminal GST; dsDNA, one strand shown
T1 sequence: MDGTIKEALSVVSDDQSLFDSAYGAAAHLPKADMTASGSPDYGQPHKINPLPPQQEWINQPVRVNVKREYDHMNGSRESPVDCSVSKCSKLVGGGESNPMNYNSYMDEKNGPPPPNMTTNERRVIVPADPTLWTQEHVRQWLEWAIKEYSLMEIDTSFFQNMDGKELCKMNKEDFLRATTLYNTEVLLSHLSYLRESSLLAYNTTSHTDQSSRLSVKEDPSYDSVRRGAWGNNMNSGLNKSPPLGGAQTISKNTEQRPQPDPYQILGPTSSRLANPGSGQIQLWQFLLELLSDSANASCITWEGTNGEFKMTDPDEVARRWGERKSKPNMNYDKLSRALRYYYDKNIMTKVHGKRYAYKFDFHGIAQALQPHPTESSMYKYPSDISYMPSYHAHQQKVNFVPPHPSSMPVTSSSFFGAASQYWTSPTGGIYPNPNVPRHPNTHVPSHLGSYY
Procedure, shortened: (§1)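 Human transcription factors carrying a GST fusion were produced in yeast, bound to glutathione beads, tagged with DNA barcodes and pooled together with a tag-only sample. Each pool was held with 200 nmole of a random double-stranded 16-mer DNA library in Tris/NaCl/DTT/glycerol buffer for 30 min at room temperature, then washed, crosslinked in 0.1% formaldehyde, proximity-ligated with BsaI/T4 ligase (1 h, 37 °C), PCR-amplified and sequenced on an Illumina NextSeq500. Binding signal is the read frequency of each hexamer for a given factor divided by its frequency in the tag-only sample.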

ELK1 = molecular target: T2, ELK1 (Homo sapiens, UniProt P19419 1-428); details: protein: recombinant; tags: N-terminal GST; dsDNA, one strand shown
T2 sequence: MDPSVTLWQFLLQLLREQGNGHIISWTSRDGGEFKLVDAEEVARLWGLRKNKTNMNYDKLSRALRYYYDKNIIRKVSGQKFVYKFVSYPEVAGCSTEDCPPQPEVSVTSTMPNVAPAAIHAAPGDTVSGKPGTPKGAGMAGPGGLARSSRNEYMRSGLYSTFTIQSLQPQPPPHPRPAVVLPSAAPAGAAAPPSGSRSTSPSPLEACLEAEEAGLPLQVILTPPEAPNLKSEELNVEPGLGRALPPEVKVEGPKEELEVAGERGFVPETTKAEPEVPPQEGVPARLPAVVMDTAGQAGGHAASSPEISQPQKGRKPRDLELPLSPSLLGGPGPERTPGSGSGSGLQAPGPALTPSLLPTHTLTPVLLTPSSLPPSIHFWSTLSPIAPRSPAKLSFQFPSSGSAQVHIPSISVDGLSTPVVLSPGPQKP
Procedure, shortened: as §1

GABPA = molecular target: T3, GABPA (Homo sapiens, UniProt Q06546 1-454); details: protein: recombinant; tags: N-terminal GST; dsDNA, one strand shown
T3 sequence: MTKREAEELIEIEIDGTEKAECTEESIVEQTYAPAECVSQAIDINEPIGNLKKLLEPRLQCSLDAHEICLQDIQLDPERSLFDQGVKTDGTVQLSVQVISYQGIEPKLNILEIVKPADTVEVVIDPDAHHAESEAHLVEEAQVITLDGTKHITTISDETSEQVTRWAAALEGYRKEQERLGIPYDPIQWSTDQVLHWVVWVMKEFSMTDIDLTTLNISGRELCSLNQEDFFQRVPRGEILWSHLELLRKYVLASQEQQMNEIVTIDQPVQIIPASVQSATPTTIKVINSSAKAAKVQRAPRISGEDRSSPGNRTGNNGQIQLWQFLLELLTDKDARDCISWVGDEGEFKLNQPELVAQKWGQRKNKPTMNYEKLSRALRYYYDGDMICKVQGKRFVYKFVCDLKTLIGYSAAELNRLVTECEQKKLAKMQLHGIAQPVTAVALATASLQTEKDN
Procedure, shortened: as §1

ERG = molecular target: T4, ERG (Homo sapiens, UniProt P11308 1-479); details: protein: recombinant; tags: N-terminal GST; dsDNA, one strand shown
T4 sequence: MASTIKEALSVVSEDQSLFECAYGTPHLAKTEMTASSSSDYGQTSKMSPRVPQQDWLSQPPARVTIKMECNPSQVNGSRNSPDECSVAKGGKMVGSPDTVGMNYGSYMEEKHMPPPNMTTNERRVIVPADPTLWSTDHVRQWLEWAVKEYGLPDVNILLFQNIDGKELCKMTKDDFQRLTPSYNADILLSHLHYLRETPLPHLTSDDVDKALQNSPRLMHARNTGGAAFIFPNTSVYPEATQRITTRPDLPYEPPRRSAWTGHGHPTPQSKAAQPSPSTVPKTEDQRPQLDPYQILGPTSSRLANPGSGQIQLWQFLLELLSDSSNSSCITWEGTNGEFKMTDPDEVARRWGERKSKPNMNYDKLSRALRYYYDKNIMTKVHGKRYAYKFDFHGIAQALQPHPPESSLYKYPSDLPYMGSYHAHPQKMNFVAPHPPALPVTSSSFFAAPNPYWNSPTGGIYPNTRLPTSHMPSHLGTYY
Procedure, shortened: as §1

ELF1 = ELF1 (Homo sapiens, UniProt P32519 1-619); details: protein: recombinant; tags: N-terminal GST; dsDNA, one strand shown
Sequence of ELF1 (P32519 whole entry): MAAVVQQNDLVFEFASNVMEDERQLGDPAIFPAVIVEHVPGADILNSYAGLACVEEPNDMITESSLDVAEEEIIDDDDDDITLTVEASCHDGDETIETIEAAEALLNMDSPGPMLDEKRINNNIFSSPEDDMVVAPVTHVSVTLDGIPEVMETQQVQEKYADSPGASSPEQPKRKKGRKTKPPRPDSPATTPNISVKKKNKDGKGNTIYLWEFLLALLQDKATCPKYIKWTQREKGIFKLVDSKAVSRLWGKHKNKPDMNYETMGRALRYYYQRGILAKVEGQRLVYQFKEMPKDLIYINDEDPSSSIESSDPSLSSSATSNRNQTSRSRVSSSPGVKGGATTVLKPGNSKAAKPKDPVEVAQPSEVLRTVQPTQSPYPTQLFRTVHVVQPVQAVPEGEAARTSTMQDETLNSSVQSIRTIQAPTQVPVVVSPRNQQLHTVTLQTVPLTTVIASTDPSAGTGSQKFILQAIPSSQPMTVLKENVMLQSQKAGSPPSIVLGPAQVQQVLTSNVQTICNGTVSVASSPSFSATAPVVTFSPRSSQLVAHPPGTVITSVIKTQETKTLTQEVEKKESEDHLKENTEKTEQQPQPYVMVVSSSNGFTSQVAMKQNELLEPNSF
Procedure, shortened: as §1

EHF = molecular target: T5, EHF (Homo sapiens, UniProt Q9NZC4 1-300); details: protein: recombinant; tags: N-terminal GST; dsDNA, one strand shown
T5 sequence: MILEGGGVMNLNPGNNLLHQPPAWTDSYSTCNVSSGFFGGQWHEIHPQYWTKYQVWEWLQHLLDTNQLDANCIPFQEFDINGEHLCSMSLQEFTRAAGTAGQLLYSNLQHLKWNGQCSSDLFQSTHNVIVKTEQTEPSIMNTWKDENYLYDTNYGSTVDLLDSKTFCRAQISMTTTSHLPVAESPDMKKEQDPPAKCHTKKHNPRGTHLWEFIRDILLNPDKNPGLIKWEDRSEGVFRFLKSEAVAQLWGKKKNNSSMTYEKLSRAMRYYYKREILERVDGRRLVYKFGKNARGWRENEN
Procedure, shortened: as §1

SPI1 = SPI1 (Homo sapiens, UniProt P17947 1-270); details: protein: recombinant; tags: N-terminal GST; dsDNA, one strand shown
Procedure, shortened: as §1

SPIB = SPIB (Homo sapiens, UniProt Q01892 1-262); details: protein: recombinant; tags: N-terminal GST; dsDNA, one strand shown
Sequence of SPIB (Q01892 whole entry): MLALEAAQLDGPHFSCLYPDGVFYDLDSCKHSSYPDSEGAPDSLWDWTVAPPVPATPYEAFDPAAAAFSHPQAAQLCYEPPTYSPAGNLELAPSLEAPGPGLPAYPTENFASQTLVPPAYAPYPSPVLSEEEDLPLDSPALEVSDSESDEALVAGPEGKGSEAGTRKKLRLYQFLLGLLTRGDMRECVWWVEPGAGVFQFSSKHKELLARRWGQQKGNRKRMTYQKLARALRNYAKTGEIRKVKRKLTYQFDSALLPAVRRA
Procedure, shortened: as §1

ELK3 = molecular target: T6, ELK3 (Homo sapiens, UniProt P41970 1-407); details: protein: recombinant; tags: N-terminal GST; dsDNA, one strand shown
T6 sequence: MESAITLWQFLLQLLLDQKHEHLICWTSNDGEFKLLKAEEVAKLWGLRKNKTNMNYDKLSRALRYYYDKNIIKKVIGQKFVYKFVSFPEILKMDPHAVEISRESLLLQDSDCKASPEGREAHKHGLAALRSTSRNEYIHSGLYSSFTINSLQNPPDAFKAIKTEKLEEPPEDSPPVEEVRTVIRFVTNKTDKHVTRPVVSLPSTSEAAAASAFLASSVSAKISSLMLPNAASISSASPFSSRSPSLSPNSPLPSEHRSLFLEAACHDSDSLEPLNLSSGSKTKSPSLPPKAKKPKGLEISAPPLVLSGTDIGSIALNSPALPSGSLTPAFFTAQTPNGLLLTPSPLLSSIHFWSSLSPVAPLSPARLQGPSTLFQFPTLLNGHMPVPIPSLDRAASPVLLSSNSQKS
Procedure, shortened: as §1

FEV = molecular target: T7, FEV (Homo sapiens, UniProt Q99581 1-238); details: protein: recombinant; tags: N-terminal GST; dsDNA, one strand shown
T7 sequence: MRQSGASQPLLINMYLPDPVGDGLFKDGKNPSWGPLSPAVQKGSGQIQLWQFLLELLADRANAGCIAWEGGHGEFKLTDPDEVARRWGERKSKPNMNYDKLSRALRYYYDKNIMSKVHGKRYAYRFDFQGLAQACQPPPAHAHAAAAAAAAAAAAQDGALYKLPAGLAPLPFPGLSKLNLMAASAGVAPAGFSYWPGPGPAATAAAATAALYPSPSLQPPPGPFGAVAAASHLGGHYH
Procedure, shortened: as §1

ETV5 = ETV5 (Homo sapiens, UniProt P41161 1-510); details: protein: recombinant; tags: N-terminal GST; dsDNA, one strand shown
Sequence of ETV5 (P41161 whole entry): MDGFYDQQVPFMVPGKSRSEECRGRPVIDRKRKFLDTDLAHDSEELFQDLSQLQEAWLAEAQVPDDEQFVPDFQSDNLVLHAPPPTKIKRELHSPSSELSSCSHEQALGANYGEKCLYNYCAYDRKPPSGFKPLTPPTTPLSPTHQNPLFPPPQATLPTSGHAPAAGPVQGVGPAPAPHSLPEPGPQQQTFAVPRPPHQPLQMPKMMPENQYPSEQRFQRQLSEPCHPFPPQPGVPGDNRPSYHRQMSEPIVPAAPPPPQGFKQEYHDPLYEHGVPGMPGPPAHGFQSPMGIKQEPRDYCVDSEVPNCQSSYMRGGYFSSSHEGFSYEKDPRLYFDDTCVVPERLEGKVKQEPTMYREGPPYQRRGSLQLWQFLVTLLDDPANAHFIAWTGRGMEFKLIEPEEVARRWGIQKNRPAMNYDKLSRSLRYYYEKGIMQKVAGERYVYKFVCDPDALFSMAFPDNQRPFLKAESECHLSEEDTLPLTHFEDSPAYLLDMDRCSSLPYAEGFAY
Procedure, shortened: as §1

HSF1 = HSF1 (Homo sapiens, UniProt Q00613 1-529); details: protein: recombinant; tags: N-terminal GST; chain copies: 3; dsDNA, one strand shown
Sequence of HSF1 (Q00613 whole entry): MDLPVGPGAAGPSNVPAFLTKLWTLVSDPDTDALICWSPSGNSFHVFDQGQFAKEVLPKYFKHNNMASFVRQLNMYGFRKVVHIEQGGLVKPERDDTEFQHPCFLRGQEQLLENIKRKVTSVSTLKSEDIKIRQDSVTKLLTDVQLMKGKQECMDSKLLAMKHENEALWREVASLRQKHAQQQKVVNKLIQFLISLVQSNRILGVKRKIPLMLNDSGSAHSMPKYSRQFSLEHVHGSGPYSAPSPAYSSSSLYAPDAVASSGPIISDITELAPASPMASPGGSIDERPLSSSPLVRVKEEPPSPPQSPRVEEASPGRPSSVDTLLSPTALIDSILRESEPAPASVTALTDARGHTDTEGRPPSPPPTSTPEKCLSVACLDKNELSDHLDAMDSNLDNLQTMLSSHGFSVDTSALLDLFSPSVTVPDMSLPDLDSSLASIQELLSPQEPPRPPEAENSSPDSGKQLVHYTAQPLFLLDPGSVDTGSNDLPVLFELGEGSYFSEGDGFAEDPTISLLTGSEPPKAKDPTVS
Procedure, shortened: as §1

SPIC = molecular target: T8, SPIC (Homo sapiens, UniProt Q8N5J4 1-248); details: protein: recombinant; tags: N-terminal GST; dsDNA, one strand shown
T8 sequence: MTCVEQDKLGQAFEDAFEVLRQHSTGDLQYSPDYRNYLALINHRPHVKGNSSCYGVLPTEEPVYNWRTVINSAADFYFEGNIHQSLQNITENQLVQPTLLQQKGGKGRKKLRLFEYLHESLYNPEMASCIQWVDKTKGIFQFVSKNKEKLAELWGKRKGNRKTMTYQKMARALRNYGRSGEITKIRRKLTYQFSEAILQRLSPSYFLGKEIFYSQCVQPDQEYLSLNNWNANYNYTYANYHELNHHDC
Procedure, shortened: as §1

ELF4 = ELF4 (Homo sapiens, UniProt Q99607 1-663); details: protein: recombinant; tags: N-terminal GST; dsDNA, one strand shown
Sequence of ELF4 (Q99607 whole entry): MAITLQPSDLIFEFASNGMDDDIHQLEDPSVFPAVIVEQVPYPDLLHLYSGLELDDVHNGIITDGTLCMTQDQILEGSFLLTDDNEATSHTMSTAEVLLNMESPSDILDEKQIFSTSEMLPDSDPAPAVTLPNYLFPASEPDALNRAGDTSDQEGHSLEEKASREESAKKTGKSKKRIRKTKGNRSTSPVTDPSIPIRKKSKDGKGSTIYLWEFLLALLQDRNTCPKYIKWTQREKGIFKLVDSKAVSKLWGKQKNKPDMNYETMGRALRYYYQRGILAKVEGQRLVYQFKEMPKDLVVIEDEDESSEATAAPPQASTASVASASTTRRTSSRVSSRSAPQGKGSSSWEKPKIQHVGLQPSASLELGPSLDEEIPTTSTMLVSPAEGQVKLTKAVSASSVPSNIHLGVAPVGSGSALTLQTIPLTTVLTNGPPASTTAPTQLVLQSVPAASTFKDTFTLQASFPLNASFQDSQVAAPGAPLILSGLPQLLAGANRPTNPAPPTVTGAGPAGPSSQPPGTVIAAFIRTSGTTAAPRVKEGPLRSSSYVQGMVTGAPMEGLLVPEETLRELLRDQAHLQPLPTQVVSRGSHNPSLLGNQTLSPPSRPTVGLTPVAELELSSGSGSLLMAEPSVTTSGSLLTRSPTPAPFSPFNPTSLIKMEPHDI
Procedure, shortened: as §1

ELK4 = molecular target: T9, ELK4 (Homo sapiens, UniProt P28324-2 1-405); details: protein: recombinant; tags: N-terminal GST; dsDNA, one strand shown
T9 sequence: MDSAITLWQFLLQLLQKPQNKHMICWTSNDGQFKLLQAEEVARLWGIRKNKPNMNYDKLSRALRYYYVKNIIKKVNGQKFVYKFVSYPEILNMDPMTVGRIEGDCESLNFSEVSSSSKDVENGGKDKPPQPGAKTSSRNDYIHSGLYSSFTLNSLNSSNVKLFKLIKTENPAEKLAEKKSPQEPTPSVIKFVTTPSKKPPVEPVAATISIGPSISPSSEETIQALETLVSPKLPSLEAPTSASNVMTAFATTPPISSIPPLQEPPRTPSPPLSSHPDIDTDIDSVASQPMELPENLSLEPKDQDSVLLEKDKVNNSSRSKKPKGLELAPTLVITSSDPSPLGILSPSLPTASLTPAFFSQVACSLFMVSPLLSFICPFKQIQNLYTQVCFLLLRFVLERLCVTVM
Procedure, shortened: as §1

ETV2 = molecular target: T10, ETV2 (Homo sapiens, UniProt O00321 1-342); details: protein: recombinant; tags: N-terminal GST; dsDNA, one strand shown
T10 sequence: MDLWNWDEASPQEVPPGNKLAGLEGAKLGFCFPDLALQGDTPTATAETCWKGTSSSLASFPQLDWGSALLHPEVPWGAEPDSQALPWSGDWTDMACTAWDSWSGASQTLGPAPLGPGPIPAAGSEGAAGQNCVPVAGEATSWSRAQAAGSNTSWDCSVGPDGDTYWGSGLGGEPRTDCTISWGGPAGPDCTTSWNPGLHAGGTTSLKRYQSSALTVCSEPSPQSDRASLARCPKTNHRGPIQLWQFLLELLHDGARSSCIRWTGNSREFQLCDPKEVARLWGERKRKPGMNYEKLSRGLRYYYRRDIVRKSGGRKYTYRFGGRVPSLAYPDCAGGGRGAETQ
Procedure, shortened: as §1

ELF3 = molecular target: T11, ELF3 (Homo sapiens, UniProt P78545 1-371); details: protein: recombinant; tags: N-terminal GST; dsDNA, one strand shown
T11 sequence: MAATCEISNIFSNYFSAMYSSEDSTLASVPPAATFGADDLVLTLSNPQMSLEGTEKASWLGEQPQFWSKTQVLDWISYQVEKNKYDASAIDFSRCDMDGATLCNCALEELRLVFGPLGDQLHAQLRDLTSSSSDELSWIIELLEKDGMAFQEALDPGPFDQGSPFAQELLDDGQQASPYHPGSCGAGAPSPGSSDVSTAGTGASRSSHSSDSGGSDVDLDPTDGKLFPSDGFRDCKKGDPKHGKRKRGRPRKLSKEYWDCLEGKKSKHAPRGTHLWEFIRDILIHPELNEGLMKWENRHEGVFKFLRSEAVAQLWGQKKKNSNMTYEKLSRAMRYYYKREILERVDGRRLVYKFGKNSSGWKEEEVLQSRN
Procedure, shortened: as §1

CRX = CRX (Homo sapiens, UniProt O43186 1-299); details: protein: recombinant; tags: N-terminal GST; dsDNA, one strand shown
Sequence of CRX (O43186 whole entry): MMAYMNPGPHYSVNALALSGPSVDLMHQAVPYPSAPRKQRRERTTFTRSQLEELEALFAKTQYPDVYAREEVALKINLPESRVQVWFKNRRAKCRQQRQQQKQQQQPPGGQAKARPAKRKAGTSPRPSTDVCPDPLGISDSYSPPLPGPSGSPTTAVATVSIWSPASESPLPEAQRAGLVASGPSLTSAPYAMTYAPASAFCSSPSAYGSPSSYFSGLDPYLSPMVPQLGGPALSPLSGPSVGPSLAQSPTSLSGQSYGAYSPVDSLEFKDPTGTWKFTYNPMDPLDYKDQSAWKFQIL
Procedure, shortened: as §1

ETV1 = ETV1 (Homo sapiens, UniProt P50549 1-477); details: protein: recombinant; tags: N-terminal GST; dsDNA, one strand shown
Sequence of ETV1 (P50549 whole entry): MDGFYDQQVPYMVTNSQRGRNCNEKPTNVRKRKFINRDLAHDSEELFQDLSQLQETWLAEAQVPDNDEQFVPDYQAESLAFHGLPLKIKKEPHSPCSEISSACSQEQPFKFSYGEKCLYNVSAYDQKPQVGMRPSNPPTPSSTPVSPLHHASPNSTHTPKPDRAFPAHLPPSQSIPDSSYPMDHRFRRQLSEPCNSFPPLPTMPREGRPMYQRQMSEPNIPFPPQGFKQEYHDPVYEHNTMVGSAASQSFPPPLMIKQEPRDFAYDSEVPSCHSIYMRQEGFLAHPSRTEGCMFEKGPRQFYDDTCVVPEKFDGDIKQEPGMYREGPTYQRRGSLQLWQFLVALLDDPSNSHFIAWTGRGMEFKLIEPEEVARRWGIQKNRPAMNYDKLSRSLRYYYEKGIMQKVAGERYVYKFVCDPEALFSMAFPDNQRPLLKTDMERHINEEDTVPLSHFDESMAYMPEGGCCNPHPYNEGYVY
Procedure, shortened: as §1

Sequence: CCGCAA
- binding signal (FLI1): 1.27 fold enrichment (6-mer frequency, TF over GST control)
- binding signal (ELK1): 1.3 fold enrichment (6-mer frequency, TF over GST control)
- binding signal (GABPA): 1.36 fold enrichment (6-mer frequency, TF over GST control)
- binding signal (ERG): 1.28 fold enrichment (6-mer frequency, TF over GST control)
- binding signal (ELF1): 1.31 fold enrichment (6-mer frequency, TF over GST control)
- binding signal (EHF): 1.34 fold enrichment (6-mer frequency, TF over GST control)
- binding signal (SPI1): 1.45 fold enrichment (6-mer frequency, TF over GST control)
- binding signal (SPIB): 1.28 fold enrichment (6-mer frequency, TF over GST control)
- binding signal (ELK3): 1.34 fold enrichment (6-mer frequency, TF over GST control)
- binding signal (FEV): 1.29 fold enrichment (6-mer frequency, TF over GST control)
- binding signal (ETV5): 1.3 fold enrichment (6-mer frequency, TF over GST control)
- binding signal (HSF1): 1.07 fold enrichment (6-mer frequency, TF over GST control)
- binding signal (SPIC): 1.42 fold enrichment (6-mer frequency, TF over GST control)
- binding signal (ELF4): 1.31 fold enrichment (6-mer frequency, TF over GST control)
- binding signal (ELK4): 1.36 fold enrichment (6-mer frequency, TF over GST control)
- binding signal (ETV2): 1.35 fold enrichment (6-mer frequency, TF over GST control)
- binding signal (ELF3): 1.39 fold enrichment (6-mer frequency, TF over GST control)
- binding signal (CRX): 1.01 fold enrichment (6-mer frequency, TF over GST control)
- binding signal (ETV1): 1.38 fold enrichment (6-mer frequency, TF over GST control)
